Measurements taken from PubChem BioAssay.
Where “and” joins values, the source holds several entries; their conditions need not be identical. Identical values can stand only once. Calls of active or inactive are those of the source.

Assays:
[1] = target: Albumin (Bos taurus) (UniProt P02769); experiment: compounds binding labelled BSA control protein – biochemical, small-molecule microarray, Alexa647 label, 635/667 nm fluorescence, artefact control for SMM control protein annotation, profiling panel (AID 1118); conditions: BSA-A647 binding, fluorescence 635 nm, higher = more signal;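 note: score merges 667 nm emission intensity and signal-to-noise per printed compound spot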
Sequence of Albumin (Bos taurus) (P02769 whole entry, looked up): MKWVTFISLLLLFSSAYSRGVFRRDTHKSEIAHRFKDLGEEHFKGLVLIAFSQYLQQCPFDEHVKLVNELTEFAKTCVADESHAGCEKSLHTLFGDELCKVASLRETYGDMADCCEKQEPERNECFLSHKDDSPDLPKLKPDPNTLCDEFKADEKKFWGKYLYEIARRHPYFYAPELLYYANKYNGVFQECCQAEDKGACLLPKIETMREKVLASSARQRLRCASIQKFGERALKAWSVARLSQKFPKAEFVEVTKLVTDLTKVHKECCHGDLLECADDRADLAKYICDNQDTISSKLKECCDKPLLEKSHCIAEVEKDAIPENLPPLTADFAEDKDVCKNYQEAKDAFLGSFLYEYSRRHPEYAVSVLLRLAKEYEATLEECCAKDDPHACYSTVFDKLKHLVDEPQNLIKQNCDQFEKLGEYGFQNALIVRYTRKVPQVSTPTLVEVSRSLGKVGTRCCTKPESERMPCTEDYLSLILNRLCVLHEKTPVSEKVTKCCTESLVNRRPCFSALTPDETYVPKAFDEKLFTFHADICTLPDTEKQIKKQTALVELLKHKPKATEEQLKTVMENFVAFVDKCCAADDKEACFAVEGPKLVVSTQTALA

[2] = probe aXIP binding to arrayed compounds – biochemical, NeuroSMM set, 635/667 nm fluorescence, primary screen (AID 1119); conditions: small-molecule microarray, higher = more signal, called active from +8 up or from −8 down;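 note: probe is the protein aXip251-270 applied at 1 µg/mL to compound-printed slides; binding of probe to printed compounds measured as 667 nm fluorescence plus signal to noise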
[3] = probe aNOTCH3 binding on compound microarray – biochemical, small-molecule microarray, 635/667 nm fluorescence, primary screen (AID 1120); conditions: higher = more signal;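 note: probe is a biotin-tagged antibody raised against NOTCH3 rather than NOTCH3 protein; score merges spot fluorescence near 667 nm with spot signal to noise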
[4] = probe aNOTCH2 binding on compound microarray – biochemical, small-molecule microarray, 635/667 nm fluorescence, primary screen (AID 1121); conditions: higher = more signal;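 note: score merges feature fluorescence read at 667 nm with its signal to noise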
[5] = target: Carbonic anhydrase 2 (Homo sapiens) (UniProt P00918); experiment: compounds binding carbonic anhydrase 2 – biochemical, small-molecule microarray, Alexa647-labelled CAII, profiling panel (AID 1122); conditions: CAII-A647 binding fluorescence, higher = more signal
[6] = COS7 lysate on small-molecule microarray, probe aHis, 635 nm (AID 1123); conditions: COS7 cell lysate, fluorescence, higher = more signal;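 note: z-score combines 667nm fluorescence intensity with signal-to-noise per printed compound spot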
[7] = probe aLAP1 signal on lysate-treated microarray – cell lysate, small-molecule microarray, COS7 lysate, primary screen (AID 1124); conditions: probe aLAP1, fluorescence, higher = more signal;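 note: lysate comes from COS7 cells expressing LAP1 and is applied at 0.3 µg/mL; score merges spot fluorescence near 667 nm with signal-to-noise over triplicate slides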
[8] = system: Sam68 (KHDRBS1); experiment: compounds binding KHDRBS1 protein – biochemical, small-molecule microarray, 635 nm fluorescence, primary screen (AID 1125); conditions: higher = more signal;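 note: score merges 667 nm channel intensity with signal to noise over triplicate slides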
[9] = system: Chordin-like protein 2 (CHRDL2); experiment: compounds binding chordin-like 2 – biochemical, small-molecule microarray, 635 nm fluorescence, primary screen (AID 1126); conditions: fluorescence 635 nm, higher = more signal;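 note: printed compound slides probed with Chrdl2 protein at 4 µg/mL for 1 h at 4 C; score merges 667 nm emission intensity with signal to noise over three replicate slides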
[10] = target: Concanavalin-A (Canavalia ensiformis) (UniProt P02866); experiment: compounds binding concanavalin A lectin – biochemical, small-molecule microarray, Alexa647 label, 635 nm, artefact control for SMM control protein annotation, primary screen (AID 1127); conditions: ConA-A647 binding fluorescence, higher = more signal;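 note: z combines 667 nm emission intensity with signal-to-noise across three replicate slides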
Sequence of Concanavalin-A (Canavalia ensiformis) (P02866 whole entry, looked up): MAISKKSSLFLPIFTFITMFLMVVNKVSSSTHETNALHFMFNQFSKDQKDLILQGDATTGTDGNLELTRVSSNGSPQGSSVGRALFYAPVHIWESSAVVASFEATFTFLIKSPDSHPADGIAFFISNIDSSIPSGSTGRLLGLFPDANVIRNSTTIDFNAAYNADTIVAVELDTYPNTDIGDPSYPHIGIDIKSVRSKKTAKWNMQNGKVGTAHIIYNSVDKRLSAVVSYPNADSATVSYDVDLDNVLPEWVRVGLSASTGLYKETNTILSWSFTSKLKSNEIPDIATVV

[11] = compounds binding Alexa647 anti-His antibody – biochemical, small-molecule microarray, 635 nm fluorescence, artefact control for SMM control protein annotation, primary screen (AID 1128); conditions: higher = more signal;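 note: score merges feature fluorescence with signal-to-noise for each printed compound spot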
[12] = system: Human papillomavirus type 1a E7 protein (residues 1-88); experiment: HPV1a E7 small-molecule binders, primary screen, biochemical, small-molecule microarray, residues 1-88, 635 nm (AID 1129); conditions: small-molecule microarray binding, fluorescence 635 nm; higher = more signal
[13] = target: Focal adhesion kinase 1 (Homo sapiens) (UniProt Q05397); experiment: PTK2 protein binding on printed compound slides – biochemical, small-molecule microarray, 635/667 nm fluorescence, BSA, DTT, primary screen (AID 1130); conditions: 635 nm fluorescence, higher = more signal;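 note: composite of spot emission at 667 nm and signal to noise over triplicate slides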
Sequence of Focal adhesion kinase 1 (Homo sapiens) (Q05397 whole entry, looked up): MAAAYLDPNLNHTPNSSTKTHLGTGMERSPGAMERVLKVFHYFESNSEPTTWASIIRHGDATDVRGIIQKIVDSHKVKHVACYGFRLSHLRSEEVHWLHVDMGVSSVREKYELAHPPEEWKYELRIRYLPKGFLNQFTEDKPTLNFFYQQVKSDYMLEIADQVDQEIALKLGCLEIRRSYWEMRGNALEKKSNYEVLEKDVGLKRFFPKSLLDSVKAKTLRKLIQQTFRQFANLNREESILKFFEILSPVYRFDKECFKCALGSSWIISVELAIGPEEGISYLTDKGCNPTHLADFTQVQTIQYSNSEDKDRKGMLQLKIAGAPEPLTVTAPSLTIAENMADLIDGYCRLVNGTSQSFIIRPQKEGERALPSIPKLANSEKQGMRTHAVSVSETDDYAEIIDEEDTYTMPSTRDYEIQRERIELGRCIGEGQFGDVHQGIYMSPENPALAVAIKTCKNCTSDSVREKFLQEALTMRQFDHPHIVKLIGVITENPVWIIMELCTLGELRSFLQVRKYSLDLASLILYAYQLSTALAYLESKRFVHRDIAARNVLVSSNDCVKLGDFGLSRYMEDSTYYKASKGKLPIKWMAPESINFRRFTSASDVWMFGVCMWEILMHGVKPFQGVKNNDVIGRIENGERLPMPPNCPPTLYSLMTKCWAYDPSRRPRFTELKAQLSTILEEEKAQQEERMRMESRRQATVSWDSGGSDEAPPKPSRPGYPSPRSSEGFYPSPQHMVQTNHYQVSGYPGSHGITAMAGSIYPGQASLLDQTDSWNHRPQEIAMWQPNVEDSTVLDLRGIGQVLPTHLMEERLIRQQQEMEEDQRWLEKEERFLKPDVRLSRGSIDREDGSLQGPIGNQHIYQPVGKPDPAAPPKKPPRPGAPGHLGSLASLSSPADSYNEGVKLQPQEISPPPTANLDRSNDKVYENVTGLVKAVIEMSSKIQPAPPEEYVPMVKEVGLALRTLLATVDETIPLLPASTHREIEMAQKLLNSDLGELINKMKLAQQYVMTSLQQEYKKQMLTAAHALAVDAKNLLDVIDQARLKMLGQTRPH

[14] = system: Fibrinogen (Alexa647-labelled); experiment: Alexa647-fibrinogen binding to printed small molecules – biochemical, small-molecule microarray, 635/667 nm fluorescence, artefact control for SMM control-protein annotation, profiling panel (AID 1131); conditions: fibrinogen-A647 binding fluorescence, higher = more signal;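 note: z-score merges 667 nm fluorescence with per-spot signal-to-noise over triplicate slides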
[15] = target: Follistatin (Homo sapiens) (UniProt P19883); experiment: FST protein binding to printed compounds – biochemical, small-molecule microarray, 635/667 nm fluorescence, primary screen (AID 1132); conditions: 635 nm fluorescence, higher = more signal
Sequence of Follistatin (Homo sapiens) (P19883 whole entry, looked up): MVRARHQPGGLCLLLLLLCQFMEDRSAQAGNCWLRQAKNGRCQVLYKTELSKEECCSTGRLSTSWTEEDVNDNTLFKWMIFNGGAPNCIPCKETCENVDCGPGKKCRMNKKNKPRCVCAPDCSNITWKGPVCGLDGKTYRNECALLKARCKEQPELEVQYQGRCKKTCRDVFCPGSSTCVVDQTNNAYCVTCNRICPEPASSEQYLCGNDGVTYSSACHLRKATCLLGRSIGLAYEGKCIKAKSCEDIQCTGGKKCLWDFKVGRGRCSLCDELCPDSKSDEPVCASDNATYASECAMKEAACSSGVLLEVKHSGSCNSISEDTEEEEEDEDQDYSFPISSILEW

[16] = target: Fibroblast growth factor 2 (Homo sapiens) (UniProt P09038); experiment: basic fibroblast growth factor binding to printed compounds – biochemical, small-molecule microarray, 635/667 nm fluorescence, primary screen (AID 1133); conditions: FGF2, fluorescence 635/667, higher = more signal
Sequence of Fibroblast growth factor 2 (Homo sapiens) (P09038 whole entry, looked up): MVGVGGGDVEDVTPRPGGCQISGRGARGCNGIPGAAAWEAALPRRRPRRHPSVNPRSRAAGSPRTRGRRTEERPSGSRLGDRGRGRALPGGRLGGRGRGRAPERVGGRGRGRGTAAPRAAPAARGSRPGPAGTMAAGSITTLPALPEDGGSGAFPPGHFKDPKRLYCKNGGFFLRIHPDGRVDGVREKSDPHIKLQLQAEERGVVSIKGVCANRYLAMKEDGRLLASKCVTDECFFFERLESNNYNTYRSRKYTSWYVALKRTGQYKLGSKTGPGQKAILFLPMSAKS

[17] = JC-1 mitochondrial potential readout, lung cancer cells – cell-based, A549, JC-1 fluorescence, basal, 24 h, 100 nL, profiling panel (AID 1138); conditions: higher = more signal;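 note: A549 lung adenocarcinoma cells under basal conditions with no added stimulus; test concentration not given here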
[18] = system: Lefty1; experiment: Lefty1 protein binding to printed compounds – biochemical, small-molecule microarray, 635/667 nm fluorescence, primary screen (AID 1139); conditions: fluorescence 635/667, higher = more signal
[19] = system: wheat germ agglutinin (Triticum aestivum), Alexa647-labelled; experiment: Alexa647-WGA lectin binding to printed small molecules – biochemical, small-molecule microarray, 635/667 nm fluorescence, artefact control for SMM control-protein annotation, profiling panel (AID 1140); conditions: WGA-A647 binding, 635 nm fluorescence, higher = more signal;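 note: score merges 667 nm feature emission with signal to noise over triplicate slides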
[20] = target: Luciferin 4-monooxygenase (Photinus pyralis) (UniProt P08659); experiment: inhibition of purified Photinus pyralis luciferase – biochemical, luminescence, purified enzyme, 2006 set, primary screen (AID 1141); conditions: purified firefly luciferase, SteadyGlo luminescence, 30 min; higher = more signal, called active from +8 up or from −8 down;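 note: cell-free assay with purified firefly luciferase at 100 ng per well in PBS; test concentration not given here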
Sequence of Luciferin 4-monooxygenase (Photinus pyralis) (P08659 whole entry, looked up): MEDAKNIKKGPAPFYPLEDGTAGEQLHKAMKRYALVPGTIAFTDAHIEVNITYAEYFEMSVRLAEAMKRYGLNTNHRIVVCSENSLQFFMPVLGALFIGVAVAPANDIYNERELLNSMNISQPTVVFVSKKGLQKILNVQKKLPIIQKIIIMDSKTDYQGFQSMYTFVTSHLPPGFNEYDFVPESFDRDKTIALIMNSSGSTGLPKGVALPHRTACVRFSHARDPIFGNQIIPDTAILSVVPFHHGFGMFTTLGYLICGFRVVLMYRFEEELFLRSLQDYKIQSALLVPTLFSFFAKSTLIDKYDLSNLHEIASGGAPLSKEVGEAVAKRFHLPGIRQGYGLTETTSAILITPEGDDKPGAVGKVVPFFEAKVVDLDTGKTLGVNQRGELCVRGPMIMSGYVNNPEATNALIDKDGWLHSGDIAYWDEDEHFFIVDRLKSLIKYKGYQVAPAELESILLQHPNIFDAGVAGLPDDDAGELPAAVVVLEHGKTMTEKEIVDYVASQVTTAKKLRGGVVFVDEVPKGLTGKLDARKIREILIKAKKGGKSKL

SMILES | composite z-score [1] | composite Z-score [2] | composite z-score [3] | composite z-score [4] | composite z-score [5] | composite z-score [6] | composite z-score [7] | composite z-score [8] | composite z-score [9] | composite z-score [10] | composite z-score [11] | composite z-score [12] | composite z-score [13] | composite z-score [14] | composite z-score [15] | composite z-score [16] | z-score [17] | composite z-score [18] | composite z-score [19] | z-score [20]
COC(=O)CC=C[C@@H](C)[C@@H](CO)NS(=O)(=O)c1ccc(C)cc1 | 0.0833 and -0.252 | 0.105 (inactive) and 0.309 (inactive) | -0.0391 and 0.111 | -0.0703 and -0.14 | -0.121 and 0.0581 | -0.114 and 0.0271 | -0.144 and -0.481 | -0.182 and 0.567 | 0.696 and 1.03 | -0.213 and -0.52 | 0.929 and 0.293 | 0.298 and 0.512 | 0.0223 and -0.111 | -0.223 and 0.225 | 0.523 and 0.791 | 0.646 and 0.574 | -0.145 and 0.884 | 0.648 and 0.88 | -0.22 and 0.117 | 0.0494 (inactive) and -0.803 (inactive)
C=CCN(Cc1ccccc1)C(=O)C1N(C(C)(C)CO)C(=O)C2C(C(=O)O)C3C=CC21O3 (stereo not given) | -1.24 and -0.826 | -0.498 (inactive) and -0.61 (inactive) | -0.358 and -0.475 | -0.126 and -0.0956 | 0.47 and 0.296 | -0.0142 and -0.798 | -0.587 and -0.987 | -1.6 and -1.66 | -2.74 and -1.88 | -2.4 and -2.33 | -1.67 and -0.97 | -1.24 and -0.825 | -0.571 and -1.31 | -2.5 and -2.76 | -2.21 and -1.21 | -1.48 and -2.77 | -0.188 and -0.414 | -2.57 and -1.65 | -1.76 and -0.466 | 0.519 (inactive) and 1.45 (inactive)
C[C@@H](ON=C1[C@H]2CCn3c(=O)n(-c4ccccc4)c(=O)n3[C@H]2[C@H](O)[C@@H]2O[C@H]12)c1cn([C@H](CO)Cc2ccccc2)nn1 | 0.0073 | 0.116 (inactive) | -0.216 | -0.17 | -0.0324 | 0.392 | 0.012 | 0.209 | 0.353 | 0.349 | 2.66 | 0.23 | -0.109 | 0.343 | 0.523 | 0.185 | -0.546 | 0.467 | -0.424 | -0.116 (inactive)
C=CCN(CCCCC)C(=O)C1N(c2c(Cl)cccc2CO)C(=O)C2C(C(=O)O)C3C=CC21O3 (stereo not given) | -1.16 and -0.735 | -0.823 (inactive) and 0.131 (inactive) | -0.508 and -0.548 | -0.245 and -0.184 | 0.846 and 0.315 | -0.115 and -0.621 | -0.0989 and -0.178 | -0.331 and -0.297 | -2.24 and -2.28 | -1.5 and -0.938 | -1.91 and -0.805 | -0.751 and -1.1 | -0.845 and -0.37 | -1.41 and -1.31 | -2.55 and -0.968 | -2.42 and -2.09 | -1.02 and -0.472 | -1.6 and -1.98 | -2.05 and -1.28 | 0.975 (inactive) and 0.308 (inactive)
CC(C)=NOCc1ccc(-c2cn([C@@H]3COC[C@H]3O)nn2)cc1 | 0.655 | 0.43 (inactive) | -0.0179 | -0.131 | -0.132 | 0.355 | -0.116 | -0.103 | 0.329 | 0.0843 | 1.03 | 0.245 | -0.115 | -0.4 | 0.218 | 0.299 | 0.11 | 0.402 | -0.132 | -1.12 (inactive)
C=CC[C@@H](O)c1ccc(OCCO)cc1 | -0.155 and -0.308 | 0.0022 (inactive) and 0.259 (inactive) | -0.506 and -0.643 | -0.222 and -0.176 | 0.492 and 0.807 | -0.638 and -0.478 | -0.585 and -0.612 | -0.813 and -0.661 | -1.56 and -1.81 | -0.831 and -1.48 | 0.7 and -0.687 | 0.301 and -0.59 | -0.595 and -0.79 | -1.34 and -0.494 | 0.716 and -0.517 | -0.418 and -1.58 | 0.856 and 0.491 | -0.146 and -0.805 | -0.455 and 0.763 | -6.43 (inactive) and -6.38 (inactive)
COc1ccc(O[C@H]2C=C[C@@H](c3ccccc3)O[C@@H]2COC(=O)CCC(C)=NO[C@H](C)c2cn([C@H](CO)Cc3ccccc3)nn2)cc1 | 0.683 and 0.0567 | 0.0335 (inactive) and 0.232 (inactive) | 0.0886 and -0.295 | -0.318 and -0.0611 | -0.11 and -0.114 | 0.167 and -0.0458 | -0.226 and -0.0278 | 0.492 and -0.005 | 0.0011 and 0.593 | -0.0163 and -0.0252 | 2.33 and 1.58 | -0.0422 and 0.437 | 0.142 and -0.0962 | 0.643 and 0.766 | 0.125 and 0.326 | 0.218 and 0.684 | -1.04 and -0.144 | 0.653 and 0.557 | 0.207 and 0.223 | 0.845 (inactive) and -0.59 (inactive)
C=C[C@@H](OC)[C@H](O)c1ccc(OCCO)cc1 | -0.128 and 0.397 | -0.158 (inactive) and -0.292 (inactive) | -0.323 and -0.465 | -0.227 and -0.142 | 0.831 and 0.847 | -0.236 and -0.474 | 1.48 and -0.402 | -0.352 and -1.38 | -0.866 and -1.44 | -1.26 and -1.04 | 3.17 and -0.401 | -0.875 and -0.95 | 0.005 and -0.754 | -1.95 and -1.4 | -0.286 and -0.426 | -0.333 and -0.692 | 0.27 and -0.142 | -0.545 and -0.201 | 1.26 and -0.543 | -3.43 (inactive) and -3.1 (inactive)
CCCC[C@@H]1CN2[C@@H](CC[C@@H](C)[C@@H]2c2ccc(Br)cc2)C(=O)O1 | 0.604 and 0.712 | 0.548 (inactive) and 0.14 (inactive) | 0.0293 and -0.0219 | -0.104 and -0.164 | 0.284 and 0.282 | 1.22 and 0.595 | -0.0028 and 0.498 | 1.1 and 0.929 | 0.306 and 0.0739 | 0.402 and 0.987 | 2.07 and 0.917 | 1.16 and 0.572 | 0.367 and -0.0877 | 0.822 and 0.727 | 0.493 and 0.606 | 0.295 and 0.952 | -0.555 and 1.63 | 0.647 and 0.882 | 0.303 and 0.182 | 0.355 (inactive) and -0.572 (inactive)
